In PubChem BioAssay AID1159580 (chemical genetic matrix, 2015):
About 2,000 (36%) of roughly 5,500 compounds were called active. Inconclusive results (about 18%) are left out. Some of the results follow. A number with no mark means an inactive call. Cut-off read from the data, not from the text of the source: active = normalized growth mostly below about 0.91 (no sharp cut-off); inconclusive = no clear call, values can overlap the other calls; inactive = mostly above about 0.92.

Assay: chemical genetic growth profiling, strain panel (AID 1159580);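 note: tested at 20 µM; growth read once vehicle control cultures reached saturation at 30 °C; 1 = growth at the plate median or of vehicle wells; lower values mean less growth of the strain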
Conditions: S. cerevisiae deletion strains, growth OD

CC1C/C=C/C=C/C=C/C=C/C(O[C@@H]2O[C@H](C)[C@@H](O)[C@H](N)[C@@H]2O)CC2OC(O)(CC(O)CC3OC3/C=C/C(=O)O1)CC(O)C2C(=O)O (stereo not given in full)
normalized growth (locus YAL021C, strain ccr4, active compounds read low): 1.02
normalized growth (locus YAL026C, strain drs2, active compounds read low): 0.94
normalized growth (locus YAL030W, strain snc1, active compounds read low): 1
normalized growth (locus YBL061C, strain skt5, active compounds read low): 1
normalized growth (locus YBR009C, strain hhf1, active compounds read low): 0.981
normalized growth (locus YBR023C, strain chs3, active compounds read low): 0.992
normalized growth (locus YBR171W, strain sec66, active compounds read low): 0.142 (active)
normalized growth (locus YBR231C, strain swc5, active compounds read low): 0.981
normalized growth (locus YBR279W, strain paf1, active compounds read low): 1
normalized growth (locus YCL011C, strain gbp2, active compounds read low): 0.989
normalized growth (locus YCL016C, strain dcc1, active compounds read low): 0.993
normalized growth (locus YCL061C, strain MRC1, active compounds read low): 0.802 (active)
normalized growth (locus YCL069W, strain vba3, active compounds read low): 1.01
normalized growth (locus YCR088W, strain abp1, active compounds read low): 0.126 (active)
normalized growth (locus YDL005C, strain med2, active compounds read low): 0.993
normalized growth (locus YDL040C, strain nat1, active compounds read low): 0.993
normalized growth (locus YDR001C, strain nth1, active compounds read low): 1
normalized growth (locus YDR069C, strain doa4, active compounds read low): 0.983
normalized growth (locus YDR137W, strain rgp1, active compounds read low): 1.01
normalized growth (locus YDR159W, strain sac3, active compounds read low): 0.958
normalized growth (locus YDR195W, strain ref2): 0.945
normalized growth (locus YDR297W, strain sur2, active compounds read low): 1
normalized growth (locus YDR334W, strain swr1, active compounds read low): 0.999
normalized growth (locus YDR335W, strain msn5, active compounds read low): 0.985
normalized growth (locus YDR392W, strain spt3, active compounds read low): 0.848
normalized growth (locus YEL003W, strain gim4, active compounds read low): 0.991
normalized growth (locus YEL037C, strain rad23, active compounds read low): 0.992
normalized growth (locus YEL061C, strain CIN8 (second series), active compounds read low): 0.984
normalized growth (locus YER015W, strain faa2, active compounds read low): 0.823 (active)
normalized growth (locus YER016W, strain bim1, active compounds read low): 0.978
normalized growth (locus YER111C, strain swi4, active compounds read low): 0.981
normalized growth (locus YER155C, strain BEM2 (second series), active compounds read low): 0.711 (active)
normalized growth (locus YFR010W, strain ubp6, active compounds read low): 0.982
normalized growth (locus YGL167C, strain pmr1, active compounds read low): 0.984
normalized growth (locus YGL173C, strain kem1, active compounds read low): 0.997
normalized growth (locus YGL227W, strain vid30, active compounds read low): 0.0655 (active)
normalized growth (locus YGL240W, strain doc1, active compounds read low): 0.996
normalized growth (locus YGL253W, strain hxk2, active compounds read low): 0.973
normalized growth (locus YHR013C, strain ard1, active compounds read low): 0.957
normalized growth (locus YHR027C, strain rpn1, active compounds read low): 1
normalized growth (locus YHR030C, strain SLT2, active compounds read low): 0.972
normalized growth (locus YHR079C, strain IRE1, active compounds read low): 0.975
normalized growth (locus YHR142W, strain chs7, active compounds read low): 1.02
normalized growth (locus YJL092W, strain hpr5, active compounds read low): 0.964
normalized growth (locus YJL095W, strain BCK1 (second series), active compounds read low): 1
normalized growth (locus YJL095W, strain BCK1, active compounds read low): 1
normalized growth (locus YJL115W, strain asf1, active compounds read low): 1
normalized growth (locus YJL129C, strain trk1, active compounds read low): 0.949
normalized growth (locus YJL154C, strain vps35, active compounds read low): 0.995
normalized growth (locus YJL164C, strain tpk1, active compounds read low): 1.01
normalized growth (locus YJL166W, strain qcr8, active compounds read low): 0.992
normalized growth (locus YJL187C, strain SWE1, active compounds read low): 1
normalized growth (locus YJR066W, strain TOR1, active compounds read low): 0.943
normalized growth (locus YKL160W, strain elf1, active compounds read low): 1.04
normalized growth (locus YKR026C, strain gcn3, active compounds read low): 0.296 (active)
normalized growth (locus YKR091W, strain srl3, active compounds read low): 0.999
normalized growth (locus YLL001W, strain dnm1, active compounds read low): 0.982
normalized growth (locus YLL026W, active compounds read low): 1
normalized growth (locus YLL041C, strain sdh2, active compounds read low): 0.998
normalized growth (locus YLR027C, strain aat2, active compounds read low): 1
normalized growth (locus YLR113W, strain HOG1, active compounds read low): 1.02
normalized growth (locus YLR221C, strain rsa3, active compounds read low): 1.02
normalized growth (locus YLR258W, strain gsy2, active compounds read low): 0.977
normalized growth (locus YLR262C, strain YPT6 (second series), active compounds read low): 1.01
normalized growth (locus YLR320W, strain mms22, active compounds read low): 1
normalized growth (locus YLR342W, strain FKS1, active compounds read low): 0.994
normalized growth (locus YLR357W, strain rsc2, active compounds read low): 0.427 (active)
normalized growth (locus YLR370C, strain arc18, active compounds read low): 1.02
normalized growth (locus YLR384C, strain iki3, active compounds read low): 0.994
normalized growth (locus YML120C, strain ndi1, active compounds read low): 1.01
normalized growth (locus YMR058W, strain fet3, active compounds read low): 0.921
normalized growth (locus YMR125W, strain sto1, active compounds read low): 0.0829 (active)
normalized growth (locus YMR129W, active compounds read low): 0.987
normalized growth (locus YMR205C, strain PFK2, active compounds read low): 0.985
normalized growth (locus YMR231W, strain pep5, active compounds read low): 0.997
normalized growth (locus YNL071W, strain lat1, active compounds read low): 1
normalized growth (locus YNL183C, strain NPR1, active compounds read low): 0.956
normalized growth (locus YNL209W, strain ssb2, active compounds read low): 0.999
normalized growth (locus YNL248C, strain rpa49, active compounds read low): 0.544 (active)
normalized growth (locus YNL322C, strain KRE1 (second series), active compounds read low): 1
normalized growth (locus YNR049C, strain mso1, active compounds read low): 0.994
normalized growth (locus YOR001W, strain rrp6, active compounds read low): 1.01
normalized growth (locus YOR070C, strain gyp1, active compounds read low): 0.998
normalized growth (locus YOR080W, strain dia2, active compounds read low): 1
normalized growth (locus YOR083W, strain WHI5, active compounds read low): 1.03
normalized growth (locus YOR106W, strain vam3, active compounds read low): 1.03
normalized growth (locus YOR231W, strain MKK1, active compounds read low): 0.963
normalized growth (locus YOR265W, strain rbl2, active compounds read low): 0.999
normalized growth (locus YOR270C, strain vph1, active compounds read low): 0.948
normalized growth (locus YOR290C, strain snf2, active compounds read low): 0.953
normalized growth (locus YPL051W, strain arl3, active compounds read low): 1
normalized growth (locus YPL078C, strain atp4, active compounds read low): 1.02
normalized growth (locus YPL106C, strain sse1, active compounds read low): 1.01
normalized growth (locus YPL240C, strain hsp82, active compounds read low): 1
normalized growth (locus YPL256C, strain CLN2, active compounds read low): 0.991
